VHR inh abs: VHR1 phosphatase inhibitors, primary screen, biochemical, absorbance, uHTS. inhibition, % at 13.3 µM. AID 1654, 2009. 0.52% of 290,000 active. recombinant VHR phosphatase, pNPP absorbance; in the data active = inhibition above about 50%
Target sequence (P51452 whole entry, looked up): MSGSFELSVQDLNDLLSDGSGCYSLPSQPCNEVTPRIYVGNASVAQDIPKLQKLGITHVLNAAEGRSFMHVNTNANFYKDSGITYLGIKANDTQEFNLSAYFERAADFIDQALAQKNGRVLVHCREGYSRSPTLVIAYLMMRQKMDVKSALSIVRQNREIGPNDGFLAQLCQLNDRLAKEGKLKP
Mtb hypoxia inh: PubChem AID 1159583. 0.1% of 300,000 active. M. tuberculosis hypoxia-regulated fluorescent reporter, fluorescence. fluorescence inhibition, % (no concentration beside the values); in the data active = fluorescence inhibition mostly above about 23%, no sharp cut-off; inactive = mostly below about 17%
Mtb betalactam: beta-lactam sensitization of Mtb H37Rv, H37Rv; inhibition, % at 25 µM; M. tuberculosis H37Rv growth with meropenem, percent inhibition; 0.27% of 330,000 active; call rule not given here;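 note: growth measured after seven days incubation then overnight dye step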
UGM FP inh: M. tuberculosis UGM enzyme inhibitors, primary screen, biochemical, fluorescence polarization, single point; purified UGM, fluorescence polarization probe displacement; inhibition, % at 10 µM; 0.06% of 320,000 active; in the data active = inhibition above about 10%, passing the limit was not always enough; inconclusive = no clear call, values can overlap the other calls
Target sequence (P9WIQ1 whole entry, looked up): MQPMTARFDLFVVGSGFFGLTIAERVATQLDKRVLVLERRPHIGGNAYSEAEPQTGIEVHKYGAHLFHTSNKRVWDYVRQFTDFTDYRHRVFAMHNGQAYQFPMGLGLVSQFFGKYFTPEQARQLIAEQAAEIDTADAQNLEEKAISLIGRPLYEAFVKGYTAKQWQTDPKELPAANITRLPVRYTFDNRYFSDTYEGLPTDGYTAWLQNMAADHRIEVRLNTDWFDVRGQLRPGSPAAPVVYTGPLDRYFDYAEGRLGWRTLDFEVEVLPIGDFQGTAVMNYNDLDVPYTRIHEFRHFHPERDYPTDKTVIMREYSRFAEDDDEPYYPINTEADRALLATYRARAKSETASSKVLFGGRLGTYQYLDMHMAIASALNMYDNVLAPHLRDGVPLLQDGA
Rv3671c protease: Rv3671c serine protease inhibitors, primary screen, biochemical, fluorescence polarization, M. tuberculosis H37Rv; 0.048% of 320,000 active; inhibition, % at 5.96 µM; in the data active = inhibition above about 38%;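 note: extracellular domain of Rv3671c used as enzyme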
A number is an active result; i = inactive; ? = inconclusive; nt = no result given. Shown are actives, neighbours in structure and some others; about 0.59% of the full set was active somewhere.

SMILES	VHR inh abs	Mtb hypoxia inh	Mtb betalactam	UGM FP inh	Rv3671c protease
O=C(NC1CCCC1)C1CCN(C(=O)NCc2ccccc2)CC1	54	i	i	i	i
COc1ccc(C)cc1S(=O)(=O)N1CCN(C(=O)c2ncoc2-c2ccc(F)cc2)CC1	53	i	i	i	i
O=C(NCc1ccc(F)cc1)c1cccc2c1C(=O)c1ccc(N3CCC(Cc4ccccc4)CC3)cc1S2(=O)=O	nt	i	i	33	i
Cc1ccc(OC(C)C(=O)Nc2ccc(S(=O)(=O)Nc3cc(C)on3)cc2)cc1 (stereo unspecified)	i	i	i	nt	i
C=CCN1C(=O)/C(=C2/Sc3ccccc3N2CC)SC1=S	i	i	i	i	i
COc1cc(CN2CCN(Cc3ccc4cc(F)ccc4n3)CC2CCO)cc(OC)c1 (stereo unspecified)	i	i	i	i	i
COc1ccc(C)cc1NC(=O)C(NC(=O)c1cc(OC)c(OC)c(OC)c1)C(C)C (stereo unspecified)	i	i	i	i	i
COc1cc(/C=C(/C#N)c2nc(-c3cc4ccccc4oc3=O)cs2)cc([N+](=O)[O-])c1O	100.7	nt	nt	nt	nt
COc1ccc(C2=CSC(/N=C/c3ccc(F)cc3)=NN2)cc1	i	nt	i	i	i
CC(C)C[C@H](NC(=O)c1nc[nH]c1C(=O)NCCCCCN)C(=O)OCc1ccccc1	nt	nt	i	i	i
COc1cc(C=NNC(=O)c2cc(C)oc2C)ccc1O	nt	i	nt	nt	nt
COc1ccc(N)cc1NC(=O)CN1CCCC1	59	i	i	i	i
O=C(c1ccccc1)N1CCC(c2nc3c(nnn3Cc3ccco3)c(=O)[nH]2)CC1	50.0	i	i	nt	i
O=C1CSC(c2ccc([N+](=O)[O-])cc2)N1c1ccc(O)cc1 (stereo unspecified)	57	i	i	i	i
Cc1ccc(N/C(N)=N/c2nc(CSc3nnc(N)s3)cc(=O)[nH]2)cc1	53	i	i	i	i
CC(/C=N/NC(=O)c1cccs1)=C\c1ccco1	51.3	nt	i	i	i
CC(C)CN1CCN(Cc2c[nH]c3ccccc23)CC1CCO (stereo unspecified)	i	i	i	i	i
Cc1ccc(C)c(S(=O)(=O)NCC(c2ccco2)N2CCc3ccccc3C2)c1 (stereo unspecified)	nt	i	i	i	i
Fc1ccc(CSc2nnc(-c3ccccn3)o2)cc1	i	39	i	i	nt
O=c1[nH][nH]c2c(N=Cc3ccccc3O)ccc(F)c12	52	i	nt	nt	nt
Cc1cc(C)nc(NC(=O)/C=C/c2cccs2)c1	i	i	i	i	i
CCOC(=O)c1ccc(NC(=O)C(=O)NCCc2ccc(OC)cc2)cc1	i	i	i	i	i
COc1cccc(CNC(=O)c2ccc(CS(=O)(=O)Cc3ccc(C)cc3)o2)c1	i	i	i	i	i
COc1ccc2c(c1)CCC2=NNC(=O)c1ccccc1	nt	i	nt	nt	nt
O=C(CN1C(=O)CSc2ccc(S(=O)(=O)N3CCCCC3)cc21)NCc1ccccc1Cl	55.6	i	i	i	i
SMILES	VHR inh abs	Mtb hypoxia inh	Mtb betalactam	UGM FP inh	Rv3671c protease
CCO[C@@H]1OC(C(=O)N2CCN(Cc3ccc4c(c3)OCO4)CC2)=C[C@H](c2ccc(Br)cc2)[C@H]1CCCO	i	nt	i	i	i
COc1ccc(-c2cc(=O)oc3c(O)c(O)ccc23)cc1	59.0	i	i	i	i
CCOc1cccc2cc(-c3nnc(NCc4ccc5c(c4)OCO5)s3)c(=O)oc12	i	i	i	i	i
COc1ccccc1N1CCN(/N=C/C=C/c2ccccc2[N+](=O)[O-])CC1	50	nt	i	i	i
CCC[C@H]1COCCS(=O)(=O)N1Cc1ccccc1	i	nt	i	i	i
Cc1c(OCC(=O)NC2CC(C)(C)NC(C)(C)C2)ccc2c1oc(=O)c1ccccc12	53	i	i	i	i
O=C1c2ccc([N+](=O)[O-])cc2C(=O)N1Cc1cccnc1	51.5	i	i	i	i
CC(/C=N/NC(=O)Cc1cccs1)=C\c1ccco1	i	nt	i	i	i
O=C1c2ccccc2C(=O)N1CCSc1ccccc1	55.3	i	i	i	i
O=C(/C=C/c1cn(CC(O)CN2CCCCC2)c2ccccc12)c1ccccc1 (stereo unspecified)	i	32.6	nt	nt	nt
CN1CCC(=O)N([C@H](CC#N)c2ccccc2)CC1	52	nt	i	i	i
COCCNC(=O)COC(=O)/C=C/c1cnc2ccccc2n1	i	i	i	i	i
Cc1cccc(N=C2NC(=O)CS2)c1	i	i	i	i	i
Nc1nnc(SCC(=O)Nc2ccc(Cl)c(C(=O)O)c2)s1	56.4	i	i	i	i
N#Cc1ccccc1NC(=O)COC(=O)c1ccc(F)cc1F	53.3	i	i	i	i
COC(=O)CSc1nc2ccccc2n1CC(=O)N(C(C)C)C(C)C	52	i	i	i	i
Cc1sc2ncnc(N3CCC(C(=O)NNC(=O)COc4ccc(Br)cc4)CC3)c2c1C	nt	i	i	i	i
O=C(NCCCN1CCCCC1)c1ccc(CS(=O)c2ccc(F)cc2)o1 (stereo unspecified)	52.5	i	i	i	i
O=C(CN1CCN(Cc2ccccc2F)CC1)Nc1ccccc1Cl	i	i	i	i	i
CCCN1CCC(=O)N([C@H](COc2ccccc2)c2ccccc2)CC1	55	nt	i	i	i
CC(C)n1c(NCc2cc(Cl)ccc2O)nc2ccccc21	54	i	i	i	i
CCc1nonc1NC(=O)c1oc2ccc(C)cc2c1C	i	i	i	i	i
CCOc1ccc(N(CC(=O)Nc2ccccc2Cl)S(C)(=O)=O)cc1	59	i	i	i	i
CC1=NN(c2ccc(C)cc2)C(=O)/C1=C\C=C\c1ccccc1	i	i	i	i	i
CC1(C)NC(=O)N(CCCCOc2ccccc2[N+](=O)[O-])C1=O	i	i	i	i	i
SMILES	VHR inh abs	Mtb hypoxia inh	Mtb betalactam	UGM FP inh	Rv3671c protease
O=C(Nc1ccc(-n2cnnn2)cc1)C1CCCN1C(=O)NC1CCCCC1 (stereo unspecified)	i	i	i	i	i
Cc1onc(-c2ccccc2Cl)c1C(=O)NC(=S)NCC(=O)c1ccccc1	57	i	i	i	i
COc1ccc(-c2nnc(SCC(=O)Nc3ccc(C)cc3)n2C)cc1	i	i	i	i	i
Cn1ccnc1Sc1ccc(C=NNC(=O)c2ccccc2O)cc1[N+](=O)[O-]	nt	i	nt	nt	nt
CC1=NN(c2ccc(C)cc2)C(=O)/C1=C/c1ccc(-c2cc([N+](=O)[O-])ccc2O)o1	i	i	nt	nt	nt
CC(CC(=O)NCc1ccco1)=NNC(=O)c1ccc([N+](=O)[O-])cc1Cl	nt	i	nt	nt	nt
